Records with an inconclusive call do not appear. The source made the active and inactive calls. The call rests on the fitted dose curve; in most records, active means well fitted curve in either direction with a large enough effect (not every such curve was filed as active); inconclusive means small, poorly fitted or top-dose-only effect, or another doubt; inactive means flat fitted curve, though single readings scatter.
On the % scale 0 is the no-effect control and ±100 the full control effect.

The target of the test is Mitogen-activated protein kinase 10 (Mus musculus) (UniProt Q61831). Kind of test: JNK3 AlphaScreen Assay (AID 530).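 Further: kinase came from lysate of stimulated human HepG2 cells.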 The settings on record: JNK3 lysate, c-Jun phosphorylation; series mostly up to 57.1 µM; activity change, negative = inhibition: at the top concentration. The source says: NIH Chemical Genomics Center [NCGC]
NIH Molecular Libraries Screening Centers Network [MLSCN]
The c-jun N-terminal kinase (JNK) family are serine/threonine protein kinases that phosphorylate c-jun, a component of the transcription factor […] (AP-1). JNK kinases are members of the mitogen-activated protein kinase family including the extracellular regulated kinases and p38 kinases. Three JNK genes (JNK 1, 2, and 3) have been identified in humans so far. JNK1 and JNK2 have a broad distribution and JNK3 is primarily found in neuronal tissues and cardiac myocytes.
JNK3 has been under consideration as a target for the treatment of neurodegenerative disorders. […] JNK pathway is also involved in pathological process in a mouse model of Parkinson's disease (Xia et al., 2001).
Given these potential tissue distributions and links to neuroprotection, JNK3 inhibitors should provide useful investigational tools to study the role of this kinase in several diseases including, arthritis, stroke, myocardial infarction, ischemic injury and Parkinson's disease.
A homogeneous AlphaScreen is developed to measure the activity of JNK3. AlphaScreen is a two bead-based proximity-dependent chemical energy transfer luminescent assay platform. The phosphorylation of a biotinylated c-jun substrate by JNK3 can be detected with an antibody raised against phosphorylated c-jun. This process brings streptavidin donor beads and Protein-A acceptor beads to within a proximity range of <200 nm, and subsequently lead a chemical luminescent reaction upon exciting donor beads with 680 nm laser excitation light. Inhibition of JNK3 activity by small molecules and subsequent decrease in the antibody binding to biotinylated c-jun could attenuate or abolish this chemical luminescent reaction.
Yang DD, Kuan CY, Whitmarsh AJ, Rincon M, Zheng TS, Davis RJ, Rakic P and Flavell RA (1997) Absence of excitotoxicity-induced apoptosis in the hippocampus of mice lacking the Jnk3 gene. Nature 389:865-870. [PMID: 9349820]
Herdegen T, Claret FX, Kallunki T, Martin-Villalba A, Winter C, Hunter T, and Karin M (1998) Lasting N-terminal phosphorylation of c-Jun and activation of c-Jun N-terminal kinases after neuronal injury. J.Neurosci. 18:5124-5135. [PMID: 9651196]
Xia XG, Harding T, Weller M, Bieneman A, Uney JB and Schulz JB (2001) Gene transfer of the JNK interacting protein-1 protects dopaminergic neurons in the MPTP model of Parkinson's disease. Proc.Natl.Acad.Sci.U.S.A. 98:10433-10438.
NCGC Assay Protocol Summary:
GST-cJun (1-79) (Stratagene, La Jolla CA, #205145) was biotnylated by PerkinElmer (PerkinElmer-BioSignalInc. Montreal, Canada) and was detectable by the streptavidin Donor beads. Anti-(phospho)cJun (Ser73) antibody was from UpState (Charlottesvilles, VA, #06-659). JNK3-containing lysates were generated from HepG2 cells and pre-activated by interleukin1-beta and tumor necrosis factor alpha. All reagents were stored at -20 C before using. Phosphorylated biotinylated-GST-cJun was recognized by Anti-(phospho)cJun (Ser73) antibody and this process brings acceptor and donor beads together. Therefore JNK3 phosphorylation of cJun can be measured by Alpha reading by EnVision (PerkinElmer, Boston, MA).
The composition of kinase buffer was (in mM) 20 tris- HCl (pH 7.6) 10 MgCl2, 1 DTT, and 0.1 Na3VO4 and 0.01% Tween-20. Beads were diluted in detection buffer containing (in mM) 20 tris-HCl (pH 7.7), 20 NaCl and 80 EDTA and 0.3% BSA. The assay was performed at room temperature. All compounds were screened as titrations from 0.6 nM to 46 uM final concentration. The assay was performed in 1536-well format (white solid bottom and untreated) as follows:
Sequence,Parameter,Value,Description
1,Reagent,3 uL,Biotin-GST-cJun, Anti-(phospho)cJun and pre-activated JNK3-containing lysates
2,Compound,23 nL,Final concentration was 0.6nM to 46uM
3,Time,15 minutes,Room Temperature
4,Reagent,1 uL,ATP final concentration 10uM
6,Reagent,0.5 uL,2ng/well bead mixture
[…]
Take `c1ccc(CCCN2CCN(CCOC(c3ccccc3)c3ccccc3)CC2)cc1`: the result was inactive.
In the case of `CC(=O)[O][Hg][c]1ccccc1`, the “activity change, negative = inhibition” value is 2.1% (inactive).
Still for that read-out and setting: for `CC(=O)OCC1=C(C(=O)O)N2C(=O)[C@@H](N)[C@@H]2SC1` the value was 8.16% [at 25.6 µM] (inactive); for `CNCCc1c[nH]c2ccc(O)cc12`, 11.3% (inactive); for `O=C(O)CC[N+](=O)[O-]`, 10% (inactive).
Take `S=C(NC1CCCCC1)N1CCC(c2cnc[nH]2)CC1`: the “activity change, negative = inhibition” value is -14.6% (inactive).
Still for that read-out and setting: with `O=[N+]([O-])c1c(Cl)c(Cl)cc(Cl)c1Cl` the figure was 6.21% (inactive); with `CN(C)[C@@H]1C(=O)C(C(N)=O)=C(O)[C@@]2(O)C(=O)C3=C(O)c4c(O)cccc4[C@@](C)(O)[C@H]3[C@H](O)[C@@H]12`, 5.46% (inactive).
Regarding `CCOC(=O)c1cncn1[C@H](C)c1ccccc1`, the “activity change, negative = inhibition” value is 5.76% (inactive).
As for `CC(C)Oc1cccnc1N(C)C1CCN(Cc2ccccc2)CC1`, the “activity change, negative = inhibition” value was -12.8% (inactive).
Consider `NCc1cc(=O)[nH]o1`, for which the compound was classed as inactive.
Turning to `Nc1ccc(Sc2ccc(N)cc2)cc1`, the “activity change, negative = inhibition” value is -12.8% (inactive).
On to `Cn1cnc(CCN)c1`, for which the “activity change, negative = inhibition” value is 1.06% (inactive).
Turning to `CCCCc1ccc(C(=O)O)nc1`, the result was inactive.
On to `Cc1cc(O)ccc1Cl`, for which the “activity change, negative = inhibition” value was -11.7% (inactive).
The same measure, in the same setting: with `O=C(O)COc1ccccc1` the figure was -12.6% (inactive).
Regarding `Nc1ccc([N+](=O)[O-])cc1`, the “activity change, negative = inhibition” value was 23.4% (inactive).
Consider `CC(=O)NCCc1c[nH]c2ccccc12`, for which the compound was called inactive.
Regarding `CCOCCOC(C)=O`, the “activity change, negative = inhibition” value was 7.69% (inactive).
Same read-out and setting: with `COc1ccc2c(c[n+](C)c3c4cc5c(cc4ccc23)OCO5)c1OC` the figure was 17.5% (inactive); with `Cc1c(C(=O)c2cccc3ccccc23)c2cccc3c2n1[C@H](CN1CCOCC1)CO3`, -14.4% (inactive).
As to `Cc1nc(-c2ccc(-c3ccc(C(=O)N4CCc5cc6c(cc54)C4(CCN(C)CC4)CO6)cc3)c(C)c2)no1`, the outcome was inactive.
For `CCCN1CCC[C@H](c2cccc(O)c2)C1`, the “activity change, negative = inhibition” value was -7.85% (inactive).
On to `C[C@]12N[C@H](Cc3ccccc31)c1ccccc12`, for which the “activity change, negative = inhibition” value was -5.96% (inactive).
As for `O=[N+]([O-])c1c2ccccc2cc2ccccc12`, the “activity change, negative = inhibition” value is -15.1% (inactive).
Regarding `CN(C)NC(=O)CCC(=O)O`, the “activity change, negative = inhibition” value is 2.66% (inactive).
For the compound `Clc1cnc(Oc2ccc(Oc3ncc(Cl)cc3Cl)cc2)c(Cl)c1`, the “activity change, negative = inhibition” value was 10.5% (inactive).
Consider `O=C(O)Cc1cnc[nH]1`, for which the “activity change, negative = inhibition” value is -16.6% (inactive).
`CC[C@@]1(O)C(=O)OCc2c1cc1n(c2=O)Cc2cc3ccccc3nc2-1`: the call was inactive.
As for `CN[C@@H]1C[C@@H](c2ccc(Cl)c(Cl)c2)c2ccccc21`, the “activity change, negative = inhibition” value was -15.4% (inactive).
With `O=c1cccc2n1CC1CNC[C@H]2C1`, the compound was called inactive.
`COC(=O)[C@@H](N)CCCN=C(N)N[N+](=O)[O-]`: the “activity change, negative = inhibition” value is 6.69% (inactive).
Regarding `C#CCOC(=O)C1=CCCN(C)C1`, the compound was called inactive.
On to `Cc1nccc2c1[nH]c1ccccc12`, for which the “activity change, negative = inhibition” value is -19.1% [at 25.6 µM] (inactive).
With `CCCN1CCO[C@@H]2c3cc(O)ccc3OC[C@@H]21`, the “activity change, negative = inhibition” value was -3% (inactive).
Consider `CCCN(CCC)[C@@H]1CCc2ccc(O)cc2C1`, for which the compound was classed as inactive.
Regarding `Nc1ccc(Cl)cc1N`, the “activity change, negative = inhibition” value was -12.7% (inactive).
Regarding `NC(=NCCC[C@H](N)C(=O)O)N[N+](=O)[O-]`, the “activity change, negative = inhibition” value was 19.8% (inactive).
In the case of `O=C(O)C(Cl)Cl`, the “activity change, negative = inhibition” value was 1.49% (inactive).
As for `COC(C)(C)CCCC(C)C/C=C/C(C)=C/C(=O)OC(C)C` (stereo not given), the “activity change, negative = inhibition” value is 22.4% (inactive).
